Source: PubChem BioAssay AID504692 (The Scripps Research Institute Molecular Screening Center, 2011)
Screen size: about 340,000 compounds; about 2,000 (0.59%) were called active. This is one part of a sample in which actives are shown more often than they occur. No stated cut-off is given here; in the data, active means activation mostly above about 9.5% (no sharp cut-off); inactive means mostly below about 7.6%.

What follows are compounds tested against 5-hydroxytryptamine receptor 5A (Homo sapiens) (UniProt P47898) (assay: activation of human 5-HT5A receptor – cell-based, luminescence, full-deck HTS, counter-screen for OPRM1-OPRD1 heterodimer agonist project, primary screen (AID 504692;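 further: 0% = cells with vehicle only and 100% = reference agonist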)). Conditions: HTR5A agonist assay, at 9.3 µM, active compounds read high.
5-hydroxytryptamine receptor 5A (Homo sapiens), sequence (P47898 whole entry, looked up): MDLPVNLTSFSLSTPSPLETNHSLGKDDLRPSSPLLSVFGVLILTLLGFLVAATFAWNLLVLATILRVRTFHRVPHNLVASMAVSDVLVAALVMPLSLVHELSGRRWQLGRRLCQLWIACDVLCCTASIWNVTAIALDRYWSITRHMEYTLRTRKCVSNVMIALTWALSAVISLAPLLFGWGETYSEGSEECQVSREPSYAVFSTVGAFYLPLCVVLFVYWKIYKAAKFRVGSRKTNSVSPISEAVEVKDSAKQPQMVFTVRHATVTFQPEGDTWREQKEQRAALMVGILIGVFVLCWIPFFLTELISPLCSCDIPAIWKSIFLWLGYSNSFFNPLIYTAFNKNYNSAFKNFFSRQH
With `CN(Cc1cnccn1)C(=O)c1cc(COc2cccc(C(F)(F)F)c2)on1` the activation was 0.68% (inactive). In the case of `C/C(=N\NC(=O)CSc1nc2ccccc2c(=O)n1-c1ccccc1C)c1cccs1`, the activation is reported as 9.42% (inactive). In the case of `O=C(c1cccnc1)N(c1cc2sc(=O)oc2c2ccccc12)S(=O)(=O)c1ccccc1`, the activation is reported as 16.1% (active). `COc1cc2ccccc2cc1C(=O)N(CCN(C)C)c1nc2c(F)cccc2s1` was tested, and the activation was 0.73% (inactive). For `COc1ccc(C(=O)NC(=S)Nc2ccc(Cl)cn2)cc1OC`, the activation was 0.47% (inactive). With `COc1ccc(N(C(=O)c2cccnc2)S(=O)(=O)c2ccc(OC)c(OC)c2)cc1` the activation was 6.11% (inactive). For `N=c1c2c3c(sc2ncn1CCCN1CCOCC1)CCCCC3`, the activation was 6.44% (inactive). `O=C(NCc1cc(F)cc(C(F)(F)F)c1)C1CCC(=O)N(C2CCCC2)C1` (stereo not given) was tested, and the activation was 2.09% (inactive). `Cc1ccc(/C=C2\CCn3c2nc2cc(C(=O)O)ccc2c3=O)c(C)c1` was tested, and the activation was 14.2% (active). For `Cc1ccc(CNC(=O)C2CCCN2C(=O)NCc2ccccc2)cc1` (stereo not given), the activation was -0.36% (inactive). `CCOc1ccc(NC(=O)c2nc(SCC)ncc2Cl)cc1` was tested, and the activation was 11.8% (active). With `O=C(COc1ccc(Cl)cc1[N+](=O)[O-])N1CCCCC1` the activation was -1.55% (inactive). `Cc1cc(C(C)(C)C)oc1C(=O)N(CC(=O)NC1CCCC1)Cc1ccc(Cl)cc1` was tested, and the activation was 2.84% (inactive). For `Cc1ccc(C(=O)Nc2nc3ccc(Cl)cc3s2)o1`, the activation was 5.48% (inactive). `CCn1c(SCC(=O)N/N=C/c2ccccc2OCC(=O)O)nnc1-c1ccc(C(C)(C)C)cc1` was tested, and the activation was -0.31% (inactive). With `CCOc1ncccc1C(=O)Nc1ccc2c(c1)OCCO2` the activation was 0.83% (inactive). With `COc1ccc(NC(=O)CN2C(=O)CSC2=O)cc1` the activation was -1% (inactive). For `O=C(CSc1nnc(-c2ccc([N+](=O)[O-])cc2)o1)Nc1ccccn1`, the activation was 0.96% (inactive). `CC1CCN(S(=O)(=O)c2ccc3c(c2)n(C)c(=O)n3C)CC1` was tested, and the activation was 4.68% (inactive). `COc1ccccc1C(=O)COC(=O)COc1ccc(C#N)cc1` was tested, and the activation was -2.03% (inactive). In the case of `COc1cccc(CCNC(=O)COc2cccc3c2OC(C)(C)C3)c1`, the activation is reported as 10.4% (active). In the case of `Cc1cc(C(=O)OC(C)C(=O)Nc2cccc(S(=O)(=O)N3CCOCC3)c2)c(C)o1` (stereo not given), the activation is reported as 1.13% (inactive). `Cc1c(-c2ccccc2)n[nH]c1C(=O)N=Nc1c(O)[nH]c2ccccc12` was tested, and the activation was 12.7% (active). `Cc1ccc(C(=O)O/N=C(\N)c2ccccn2)cc1Cl` was tested, and the activation was 4.33% (inactive). With `COc1cc2c(cc1OC)C1C(=O)c3cc(OS(C)(=O)=O)c(OC)cc3C1N(C)C2=O` (stereo not given) the activation was -2.76% (inactive). With `Brc1ccc(-c2nn[nH]n2)cc1` the activation was 8.54% (inactive). With `CCn1nc(C(=O)OCC(=O)N2c3ccccc3CC2C)c2ccccc2c1=O` (stereo not given) the activation was 36.7% (active). `CC(C)OC(=O)c1c(NC(=O)c2ccco2)sc2c1CCCC2` was tested, and the activation was 14.5% (active). For `COc1ccc(CN2CCCCC2C)cc1OC` (stereo not given), the activation was -0.45% (inactive). In the case of `COC(=O)c1sccc1NC(=O)CSc1ccccc1NS(=O)(=O)c1cc(Cl)ccc1Cl`, the activation is reported as 8.27% (inactive). For `CCCOc1cccc(C(=O)Nc2ccccc2C(=O)N2CCN(C)CC2)c1`, the activation was -7.36% (inactive). In the case of `O=C(C(Cl)Cl)N1CCN(c2ccccn2)CC1`, the activation is reported as -2.12% (inactive). With `O=C(COC(=O)c1n[nH]c2ccccc12)Nc1ccccc1Br` the activation was -1.79% (inactive). `O=C(Nc1cccc(S(=O)(=O)N2CCCCC2)c1)c1cncc(Br)c1` was tested, and the activation was 0.4% (inactive). With `CC(C)CC(=O)NC(=S)NCc1ccccc1` the activation was -0.72% (inactive). `O=C(NCCS(=O)(=O)NCc1ccc(F)cc1)c1ccccc1` was tested, and the activation was -3.96% (inactive). For `CCN(CC)C(=O)c1nc[nH]c1C(=O)N(C)Cc1ccccc1`, the activation was -1.14% (inactive). With `O=C(C1CCC(=O)N(C2CC2)C1)N1CCN(c2ccc(Cl)cc2)CC1` (stereo not given) the activation was 0.66% (inactive). With `Cc1ccc2sc(N(CCN(C)C)C(=O)/C=C/c3cccs3)nc2c1C` the activation was 6.97% (inactive). `COc1ccc(CCNC(=O)CC2SC(=Nc3cc(C)cc(C)c3)NC2=O)cc1OC` (stereo not given) was tested, and the activation was 1.71% (inactive). With `O=C(O[C@H]1[C@H](Cc2ccccc2)NS(=O)(=O)[C@H]2C[C@@H]3C=C[C@]12O3)c1ccc([N+](=O)[O-])cc1` the activation was -6.9% (inactive). For `CC1CC(C)CN(CC(=O)N2c3ccccc3CCc3ccccc32)C1` (stereo not given), the activation was -4.89% (inactive). With `CC1Cc2ccccc2N1C(=O)CSc1nnc(-c2ccc(S(=O)(=O)N3CCCC3)cc2)n1C` (stereo not given) the activation was 2.27% (inactive). With `O=C(Nc1ccc(C(=O)N2CCOCC2)cc1)Nc1cccc(C(F)(F)F)c1` the activation was 28.4% (active). `CCOc1ccc2[nH]c(C(=O)N/N=C/c3cccc(OC)c3OC)cc2c1` was tested, and the activation was 4.96% (inactive). `CC1C(=O)N(Cc2ccccc2)c2ccccc2N1C(=O)c1ccccc1` (stereo not given) was tested, and the activation was 0.41% (inactive). `COc1ccc(/C=C(\NC(=O)c2ccc(OCC(C)C)cc2)C(=O)OCc2ccco2)cc1` was tested, and the activation was -0.73% (inactive). In the case of `O=C(COC(=O)c1ccccc1F)Nc1cc(S(=O)(=O)N2CCOCC2)ccc1N1CCCC1`, the activation is reported as -1.44% (inactive). `C=C(C)CSc1nnc(-c2ccc(C)cc2)n1N` was tested, and the activation was -0.48% (inactive). With `CN(C)CCCNC(=S)N1CCC(c2nc3ccccc3[nH]2)CC1` the activation was 11.5% (active). `CC(=O)Nc1ccc(C(=O)Nc2cccc(S(=O)(=O)NC3=NCCC3)c2)cc1` was tested, and the activation was 1.89% (inactive). `CCc1ccc(C(=O)OCC(=O)Nc2cccc(S(=O)(=O)NC3=NCCCCC3)c2)cc1` was tested, and the activation was 7.2% (inactive). In the case of `O=C(COC(=O)CCCNC(=O)c1ccc(Cl)cc1)Nc1cc(Cl)ccc1Cl`, the activation is reported as 7.08% (inactive). In the case of `O=C(CCCCCn1c(=O)[nH]c2ccccc2c1=O)NCCc1c[nH]c2ccccc12`, the activation is reported as 12.7% (active). For `Cc1cccc(OCCC(=O)Nc2ccccc2C(N)=O)c1`, the activation was 1.89% (inactive). For `COc1ccc(C)cc1S(=O)(=O)NCCc1ccccc1`, the activation was 1.84% (inactive). `O=C(CC(O)(C(F)(F)F)C(F)(F)F)Nc1ccc(Cl)c(Cl)c1` was tested, and the activation was 20.1% (active). `O=C(NCCCN1CCCC1=O)c1ccc(S(=O)(=O)Nc2ccccc2)cc1` was tested, and the activation was -1.42% (inactive). In the case of `CC(NC(=O)c1cc(-c2ccccc2)on1)c1ccccc1` (stereo not given), the activation is reported as 18.9% (active). `CCOC(=O)CSc1nc2ccc(C)cc2n2cnnc12` was tested, and the activation was -0.67% (inactive).
